For 14 compounds, growth results are on record in PubChem BioAssay (NCI).

About 83,000 compounds went through this panel and 20% of them were active in at least one assay; those are over-represented in the sample as a whole.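 Interpretation: 100, growth as untreated; towards 0, rising growth inhibition; 0, no net growth; 0 to -100, cell death. Compounds scoring below 10 were considered active.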 Unmarked numbers belong to inactive results. The source made the active and inactive calls.

The subject of the assay is CAKI-1 renal. The experiment in a line: NCI-60 one-dose screen, 48 h (100 = growth as untreated, 0 = no growth, -100 = all killed). To be noted: 10 µM unless noted.
As for `Cc1ccc(N)cc1[As]=[As]c1cc(N)ccc1C` (centres undefined), the growth is -91.2% (active).
With `C/C(=N/OC(=O)N(C)C)c1cc(Cl)ccc1Cl` the figure was 98.9%.
With `CCC(C)[C@H]1O[C@]2(C=C[C@@H]1C)C[C@@H]1C[C@@H](C/C=C(\C)[C@@H](OC3C[C@H](OC)C(O[C@H]4C[C@H](OC)[C@@H](O)[C@H](C)O4)[C@H](C)O3)[C@@H](C)/C=C/C=C3\CO[C@@H]4[C@H](O)C(C)=C[C@@H](C(=O)O1)[C@]34O)O2` (some centres undefined) the figure was 19.8%.
As for `CC1(C)N=C(N)N=C(N)N1c1ccc(CCCCc2ccc(S(=O)(=O)F)cc2)cc1`, the figure is 40.8%.
For `Cc1ccc(C(=O)C2CN(C)CCC2(O)c2ccc(C)cc2)cc1` (centres undefined), the growth was 93.7%.
With `O=C1NC(=O)C(CN2C(=O)C3(c4ccccc42)[C@H](Cl)C(=O)N3c2ccccc2)C(=O)N1` (some centres undefined) the figure was 85.7%; with `C=CCC1(CC)C(=O)NC(=S)NC1=O`, 96.8%; with `C/C(=N/OC(=O)N(C)C)c1ccc(Cl)cc1Cl`, 96.6%.
With `CCC[CH2][Sn]([CH2]CCC)([CH2]CCC)[O]C(=O)CC` the figure was -95.2% (active).
With `O=C(NCc1ccc([N+](=O)[O-])cc1)Nc1ccc(S(=O)(=O)F)cc1` the figure was 78%; with `n1nc(-c2nonc2-c2nn[nH]n2)n[nH]1`, 98.8%; with `CNC(=O)Oc1ccccc1-c1ccccc1`, 95.5%.
For `CC1(C)N=C(N)N=C(N)N1c1ccc(OCCCCOc2ccc(S(=O)(=O)F)cc2)c(Cl)c1`, the growth is 44.5%.
As for `CCCCOC(=O)c1ccccc1C(=O)O.CCCCOC(=O)c1ccccc1C(=O)O.[Cu+2]`, the figure is 113%.
